Assay in all cases: DAPPL (digital affinity profiling via proximity ligation, sequencing); 10 mM Tris-HCl pH 7.5, 50 mM NaCl, 1 mM DTT, 4% glycerol, room temperature, 30 min; GST-TFs on glutathione beads, 16-mer random dsDNA library, 0.1% formaldehyde crosslink after washing; high values mean tight binding
Common to all, as to details: protein: recombinant; tags: N-terminal GST; dsDNA, one strand shown

One assay deals with T1, ELK1 (Homo sapiens, UniProt P19419 1-428).
T1 sequence: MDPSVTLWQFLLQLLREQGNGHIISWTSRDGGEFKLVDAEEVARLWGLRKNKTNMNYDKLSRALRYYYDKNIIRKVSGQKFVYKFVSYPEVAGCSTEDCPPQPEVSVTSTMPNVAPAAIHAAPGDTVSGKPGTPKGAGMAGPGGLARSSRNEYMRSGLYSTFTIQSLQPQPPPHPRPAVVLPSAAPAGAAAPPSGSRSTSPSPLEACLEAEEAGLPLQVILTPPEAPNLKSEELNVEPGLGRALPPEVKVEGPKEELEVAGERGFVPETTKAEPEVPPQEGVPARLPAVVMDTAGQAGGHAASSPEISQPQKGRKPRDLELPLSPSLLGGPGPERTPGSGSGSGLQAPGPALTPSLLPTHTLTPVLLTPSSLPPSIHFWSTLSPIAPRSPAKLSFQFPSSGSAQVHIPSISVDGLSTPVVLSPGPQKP
In a few lines:
(§1)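 Beads coated with glutathione captured GST-fused human transcription factors that had been expressed in yeast, and the factors were then given DNA barcodes and pooled with a tag-only sample. The pools were incubated with 200 nmole of a random double-stranded 16-mer DNA library in Tris/NaCl/DTT/glycerol buffer for 30 min at room temperature, washed, crosslinked with 0.1% formaldehyde and proximity-ligated with BsaI/T4 ligase at 37 °C for 1 h. PCR amplification and Illumina NextSeq500 sequencing came last. Binding signal is each hexamer's read frequency for a factor divided by its frequency for the tag-only sample.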

A further assay has as its target T2, GABPA (Homo sapiens, UniProt Q06546 1-454).
T2 sequence: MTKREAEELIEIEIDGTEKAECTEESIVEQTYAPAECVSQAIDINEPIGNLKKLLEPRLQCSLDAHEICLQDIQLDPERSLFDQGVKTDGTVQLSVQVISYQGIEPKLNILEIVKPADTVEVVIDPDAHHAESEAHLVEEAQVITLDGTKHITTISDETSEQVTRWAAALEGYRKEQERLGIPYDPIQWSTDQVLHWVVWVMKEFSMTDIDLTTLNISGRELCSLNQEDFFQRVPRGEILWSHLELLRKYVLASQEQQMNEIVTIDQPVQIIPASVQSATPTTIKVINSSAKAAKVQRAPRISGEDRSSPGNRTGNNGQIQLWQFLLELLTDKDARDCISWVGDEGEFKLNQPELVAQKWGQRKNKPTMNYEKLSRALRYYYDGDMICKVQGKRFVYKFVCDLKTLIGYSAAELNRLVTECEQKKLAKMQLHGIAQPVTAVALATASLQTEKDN
The method, boiled down:
as §1

A further assay deals with T3, ERG (Homo sapiens, UniProt P11308 1-479).
T3 sequence: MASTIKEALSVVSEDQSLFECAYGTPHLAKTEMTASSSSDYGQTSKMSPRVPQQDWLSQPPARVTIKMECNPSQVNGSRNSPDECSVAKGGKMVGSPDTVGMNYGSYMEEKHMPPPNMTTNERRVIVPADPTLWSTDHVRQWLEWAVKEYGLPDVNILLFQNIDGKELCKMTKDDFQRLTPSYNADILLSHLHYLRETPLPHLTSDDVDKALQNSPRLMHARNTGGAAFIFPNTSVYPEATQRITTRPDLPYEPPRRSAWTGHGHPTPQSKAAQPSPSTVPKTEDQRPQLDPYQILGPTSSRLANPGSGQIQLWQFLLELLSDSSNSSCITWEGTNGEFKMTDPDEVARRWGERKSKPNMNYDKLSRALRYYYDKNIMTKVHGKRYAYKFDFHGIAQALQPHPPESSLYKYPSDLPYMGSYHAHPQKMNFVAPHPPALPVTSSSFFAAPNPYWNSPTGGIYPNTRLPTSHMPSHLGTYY
In a few lines:
as §1

A further assay addresses ELF1 (Homo sapiens, UniProt P32519 1-619). In a few lines: as §1
The target of another assay is T4, EHF (Homo sapiens, UniProt Q9NZC4 1-300).
T4 sequence: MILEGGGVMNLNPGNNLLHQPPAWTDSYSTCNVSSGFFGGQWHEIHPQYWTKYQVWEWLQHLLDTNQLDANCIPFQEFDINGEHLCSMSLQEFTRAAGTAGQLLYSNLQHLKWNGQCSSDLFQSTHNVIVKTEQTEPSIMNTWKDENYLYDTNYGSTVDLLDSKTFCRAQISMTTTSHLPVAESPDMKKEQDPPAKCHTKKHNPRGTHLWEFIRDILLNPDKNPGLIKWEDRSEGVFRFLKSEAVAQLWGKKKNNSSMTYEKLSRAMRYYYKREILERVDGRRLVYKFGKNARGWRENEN
In a few lines: as §1

A further assay has as its target SPIB (Homo sapiens, UniProt Q01892 1-262). In a few lines:
as §1

The target in a further assay is T5, FEV (Homo sapiens, UniProt Q99581 1-238).
T5 sequence: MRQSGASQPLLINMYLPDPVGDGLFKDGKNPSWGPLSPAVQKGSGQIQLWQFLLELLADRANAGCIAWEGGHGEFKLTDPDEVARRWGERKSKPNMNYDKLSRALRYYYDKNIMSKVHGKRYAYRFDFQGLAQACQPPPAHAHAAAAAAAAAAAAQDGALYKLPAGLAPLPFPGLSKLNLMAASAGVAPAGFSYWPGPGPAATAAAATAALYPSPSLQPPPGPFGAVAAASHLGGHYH
The method, boiled down:
as §1

A further assay has as its target ETV5 (Homo sapiens, UniProt P41161 1-510). The method, boiled down:
as §1

A further assay addresses ELF4 (Homo sapiens, UniProt Q99607 1-663). In a few lines:
as §1

In a further assay the target is T6, ELK4 (Homo sapiens, UniProt P28324-2 1-405).
T6 sequence: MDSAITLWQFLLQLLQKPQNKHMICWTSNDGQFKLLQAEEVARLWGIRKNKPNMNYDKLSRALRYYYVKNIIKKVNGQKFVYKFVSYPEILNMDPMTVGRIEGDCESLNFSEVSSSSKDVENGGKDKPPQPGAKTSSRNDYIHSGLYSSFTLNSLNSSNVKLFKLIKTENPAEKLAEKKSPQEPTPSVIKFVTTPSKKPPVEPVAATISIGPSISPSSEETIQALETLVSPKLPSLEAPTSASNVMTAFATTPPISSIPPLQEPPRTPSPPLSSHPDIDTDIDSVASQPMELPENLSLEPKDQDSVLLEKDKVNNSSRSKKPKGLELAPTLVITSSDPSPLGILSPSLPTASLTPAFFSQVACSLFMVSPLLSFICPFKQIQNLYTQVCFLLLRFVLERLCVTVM
The method, boiled down:
as §1

The next assay deals with T7, ETV2 (Homo sapiens, UniProt O00321 1-342).
T7 sequence: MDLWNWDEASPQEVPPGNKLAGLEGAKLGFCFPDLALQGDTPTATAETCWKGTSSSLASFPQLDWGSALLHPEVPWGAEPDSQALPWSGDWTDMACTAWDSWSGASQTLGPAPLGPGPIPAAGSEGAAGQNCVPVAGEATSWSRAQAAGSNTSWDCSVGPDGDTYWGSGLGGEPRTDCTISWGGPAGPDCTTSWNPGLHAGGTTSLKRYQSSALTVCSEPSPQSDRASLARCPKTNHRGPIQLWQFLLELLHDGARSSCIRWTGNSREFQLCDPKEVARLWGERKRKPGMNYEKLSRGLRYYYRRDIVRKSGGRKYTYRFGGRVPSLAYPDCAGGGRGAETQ
In a few lines:
as §1

The next assay deals with T8, ERF (Homo sapiens, UniProt P50548 1-548).
T8 sequence: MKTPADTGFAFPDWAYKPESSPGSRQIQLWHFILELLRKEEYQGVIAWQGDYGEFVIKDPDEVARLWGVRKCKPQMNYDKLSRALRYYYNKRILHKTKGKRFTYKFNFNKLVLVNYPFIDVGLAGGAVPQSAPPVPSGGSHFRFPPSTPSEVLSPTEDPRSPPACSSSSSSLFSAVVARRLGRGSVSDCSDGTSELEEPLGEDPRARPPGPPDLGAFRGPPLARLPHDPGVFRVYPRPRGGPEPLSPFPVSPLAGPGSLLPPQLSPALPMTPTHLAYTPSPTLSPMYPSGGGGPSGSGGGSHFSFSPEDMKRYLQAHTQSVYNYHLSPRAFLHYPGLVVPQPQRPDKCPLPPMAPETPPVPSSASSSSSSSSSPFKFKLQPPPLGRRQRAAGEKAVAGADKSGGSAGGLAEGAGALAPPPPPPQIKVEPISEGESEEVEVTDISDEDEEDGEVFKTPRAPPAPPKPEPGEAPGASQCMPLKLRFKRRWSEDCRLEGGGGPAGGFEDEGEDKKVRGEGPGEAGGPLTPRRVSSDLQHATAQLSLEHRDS
In a few lines:
as §1

A further assay deals with T9, ETV3L (Homo sapiens, UniProt Q6ZN32 1-361).
T9 sequence: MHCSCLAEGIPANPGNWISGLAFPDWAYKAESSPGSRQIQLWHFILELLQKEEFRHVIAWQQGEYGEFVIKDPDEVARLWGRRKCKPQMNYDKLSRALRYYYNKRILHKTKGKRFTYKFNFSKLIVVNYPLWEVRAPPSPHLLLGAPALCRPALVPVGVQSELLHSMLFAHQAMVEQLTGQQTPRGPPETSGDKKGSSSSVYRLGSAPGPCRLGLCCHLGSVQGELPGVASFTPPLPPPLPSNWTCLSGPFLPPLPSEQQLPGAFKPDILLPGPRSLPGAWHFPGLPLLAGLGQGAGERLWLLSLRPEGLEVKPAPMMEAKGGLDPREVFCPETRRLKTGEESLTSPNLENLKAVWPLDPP
The method, boiled down: as §1

Another assay addresses T10, ETS2 (Homo sapiens, UniProt P15036 1-469).
T10 sequence: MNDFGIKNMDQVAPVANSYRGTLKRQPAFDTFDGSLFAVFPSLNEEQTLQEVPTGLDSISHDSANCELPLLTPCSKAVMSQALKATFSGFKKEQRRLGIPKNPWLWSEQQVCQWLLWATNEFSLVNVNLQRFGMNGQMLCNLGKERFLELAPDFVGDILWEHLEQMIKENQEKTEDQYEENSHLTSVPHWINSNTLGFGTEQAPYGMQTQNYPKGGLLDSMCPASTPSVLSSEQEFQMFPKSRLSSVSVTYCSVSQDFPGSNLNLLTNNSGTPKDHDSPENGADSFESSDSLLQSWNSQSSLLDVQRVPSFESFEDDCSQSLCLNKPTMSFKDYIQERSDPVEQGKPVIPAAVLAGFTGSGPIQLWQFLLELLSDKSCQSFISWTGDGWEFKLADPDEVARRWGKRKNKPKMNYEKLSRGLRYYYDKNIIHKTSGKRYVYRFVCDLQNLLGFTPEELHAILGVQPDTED
The method, boiled down:
as §1

Another assay addresses T11, SPDEF (Homo sapiens, UniProt O95238 1-335).
T11 sequence: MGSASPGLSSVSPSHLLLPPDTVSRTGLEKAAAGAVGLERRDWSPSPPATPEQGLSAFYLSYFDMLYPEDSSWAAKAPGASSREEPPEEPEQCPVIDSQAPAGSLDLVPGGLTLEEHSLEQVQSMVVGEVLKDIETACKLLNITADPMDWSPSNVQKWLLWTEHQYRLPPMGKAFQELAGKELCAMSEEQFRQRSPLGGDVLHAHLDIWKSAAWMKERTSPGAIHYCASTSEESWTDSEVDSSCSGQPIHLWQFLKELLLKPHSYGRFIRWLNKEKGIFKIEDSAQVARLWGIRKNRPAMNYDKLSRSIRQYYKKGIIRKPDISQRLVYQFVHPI
In a few lines:
as §1

The next assay has as its target T12, ETV3 (Homo sapiens, UniProt P41162-2 1-143).
T12 sequence: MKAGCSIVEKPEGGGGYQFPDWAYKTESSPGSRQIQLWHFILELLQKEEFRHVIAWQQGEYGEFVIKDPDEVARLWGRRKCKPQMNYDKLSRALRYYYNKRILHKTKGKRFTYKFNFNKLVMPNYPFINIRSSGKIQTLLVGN
In a few lines:
as §1

Another assay concerns the target ETV6 (Homo sapiens, UniProt P41212 1-452). The method, boiled down:
as §1

ETV5, sequence (P41161 whole entry): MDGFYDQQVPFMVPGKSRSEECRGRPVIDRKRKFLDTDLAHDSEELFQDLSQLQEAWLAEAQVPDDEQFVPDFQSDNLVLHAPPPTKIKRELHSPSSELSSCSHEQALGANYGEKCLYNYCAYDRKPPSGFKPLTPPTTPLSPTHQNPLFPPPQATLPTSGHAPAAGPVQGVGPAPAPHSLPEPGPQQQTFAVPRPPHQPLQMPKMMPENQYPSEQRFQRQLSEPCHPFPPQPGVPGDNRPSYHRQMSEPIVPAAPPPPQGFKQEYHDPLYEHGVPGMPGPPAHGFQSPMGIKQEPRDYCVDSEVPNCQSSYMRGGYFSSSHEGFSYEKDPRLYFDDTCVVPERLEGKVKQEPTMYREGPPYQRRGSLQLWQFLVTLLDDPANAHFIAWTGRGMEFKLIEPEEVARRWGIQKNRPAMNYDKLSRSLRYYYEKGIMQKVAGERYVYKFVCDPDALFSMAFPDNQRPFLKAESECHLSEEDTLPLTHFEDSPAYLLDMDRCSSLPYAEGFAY
ELF4, sequence (Q99607 whole entry): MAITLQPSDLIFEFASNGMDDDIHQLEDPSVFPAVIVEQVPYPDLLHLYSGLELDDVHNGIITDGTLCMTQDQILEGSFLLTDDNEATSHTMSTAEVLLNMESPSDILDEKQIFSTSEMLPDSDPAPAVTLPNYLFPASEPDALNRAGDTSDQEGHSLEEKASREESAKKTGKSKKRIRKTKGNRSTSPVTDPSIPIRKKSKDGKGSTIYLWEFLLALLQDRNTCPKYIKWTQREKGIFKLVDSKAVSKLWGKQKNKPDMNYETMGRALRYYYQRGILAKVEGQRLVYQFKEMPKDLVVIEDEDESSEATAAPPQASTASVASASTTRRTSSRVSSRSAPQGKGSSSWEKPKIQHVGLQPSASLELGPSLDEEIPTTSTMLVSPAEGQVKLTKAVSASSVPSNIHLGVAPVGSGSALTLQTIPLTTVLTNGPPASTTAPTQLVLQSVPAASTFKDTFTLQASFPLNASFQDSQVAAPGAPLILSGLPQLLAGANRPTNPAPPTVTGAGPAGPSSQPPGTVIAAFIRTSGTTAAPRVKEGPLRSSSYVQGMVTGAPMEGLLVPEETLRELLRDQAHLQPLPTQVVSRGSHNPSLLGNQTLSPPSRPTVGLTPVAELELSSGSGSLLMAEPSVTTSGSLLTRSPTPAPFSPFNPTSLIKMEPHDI
ELF1, sequence (P32519 whole entry): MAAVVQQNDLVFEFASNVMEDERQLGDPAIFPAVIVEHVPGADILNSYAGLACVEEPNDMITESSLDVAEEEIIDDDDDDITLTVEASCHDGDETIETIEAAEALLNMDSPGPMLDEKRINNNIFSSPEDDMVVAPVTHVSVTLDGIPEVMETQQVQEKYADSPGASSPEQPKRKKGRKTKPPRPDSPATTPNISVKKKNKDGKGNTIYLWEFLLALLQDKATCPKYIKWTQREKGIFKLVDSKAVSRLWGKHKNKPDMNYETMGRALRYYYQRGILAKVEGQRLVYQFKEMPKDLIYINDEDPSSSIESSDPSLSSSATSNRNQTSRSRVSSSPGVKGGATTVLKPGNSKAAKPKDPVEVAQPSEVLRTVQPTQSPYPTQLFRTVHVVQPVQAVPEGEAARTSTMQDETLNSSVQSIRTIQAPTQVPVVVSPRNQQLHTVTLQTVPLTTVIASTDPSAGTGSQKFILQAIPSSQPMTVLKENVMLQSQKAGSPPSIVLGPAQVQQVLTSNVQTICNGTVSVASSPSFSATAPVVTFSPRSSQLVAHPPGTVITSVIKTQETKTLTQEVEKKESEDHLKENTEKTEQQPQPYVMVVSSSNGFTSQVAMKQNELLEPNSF
ETV6, sequence (P41212 whole entry): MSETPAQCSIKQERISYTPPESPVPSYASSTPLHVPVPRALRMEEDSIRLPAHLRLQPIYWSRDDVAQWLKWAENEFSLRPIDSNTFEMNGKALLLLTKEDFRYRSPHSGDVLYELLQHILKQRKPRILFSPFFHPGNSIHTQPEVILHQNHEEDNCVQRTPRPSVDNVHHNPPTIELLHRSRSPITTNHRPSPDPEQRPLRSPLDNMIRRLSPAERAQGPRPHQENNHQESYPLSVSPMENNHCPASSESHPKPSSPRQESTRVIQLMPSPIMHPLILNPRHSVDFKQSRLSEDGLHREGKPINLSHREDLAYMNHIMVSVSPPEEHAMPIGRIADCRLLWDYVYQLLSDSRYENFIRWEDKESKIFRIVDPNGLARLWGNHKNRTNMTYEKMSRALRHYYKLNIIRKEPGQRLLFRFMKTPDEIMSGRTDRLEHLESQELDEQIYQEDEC
SPIB, sequence (Q01892 whole entry): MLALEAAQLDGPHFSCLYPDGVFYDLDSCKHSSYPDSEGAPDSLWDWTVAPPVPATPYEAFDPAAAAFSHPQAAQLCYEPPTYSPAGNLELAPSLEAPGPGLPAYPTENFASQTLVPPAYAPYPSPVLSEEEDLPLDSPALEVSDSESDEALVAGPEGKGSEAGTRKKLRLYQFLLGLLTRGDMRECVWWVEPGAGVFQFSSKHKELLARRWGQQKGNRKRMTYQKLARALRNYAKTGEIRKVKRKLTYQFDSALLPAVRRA

For the sequence AGCGCC, the binding signal with ELK1 is 1.06 fold enrichment (6-mer frequency, TF over GST control); with GABPA, 1.07 fold enrichment (6-mer frequency, TF over GST control); with ERG it was 1.05 fold enrichment (6-mer frequency, TF over GST control); with ELF1 it was 1.13 fold enrichment (6-mer frequency, TF over GST control); in the assay with EHF, 1.13 fold enrichment (6-mer frequency, TF over GST control); with SPIB, 1.1 fold enrichment (6-mer frequency, TF over GST control). For the same sequence, the binding signal with FEV was 1.19 fold enrichment (6-mer frequency, TF over GST control); in the assay with ETV5, 1.04 fold enrichment (6-mer frequency, TF over GST control); with ELF4, 1.09 fold enrichment (6-mer frequency, TF over GST control); in the assay with ELK4 it was 1.11 fold enrichment (6-mer frequency, TF over GST control); in the assay with ETV2, 1.09 fold enrichment (6-mer frequency, TF over GST control); with ERF, 1.05 fold enrichment (6-mer frequency, TF over GST control). The binding signal with ETV3L is 1.07 fold enrichment (6-mer frequency, TF over GST control); in the assay with ETS2, 1.06 fold enrichment (6-mer frequency, TF over GST control); in the assay with SPDEF, 1.02 fold enrichment (6-mer frequency, TF over GST control); with ETV3 it was 1.14 fold enrichment (6-mer frequency, TF over GST control); with ETV6, 1.16 fold enrichment (6-mer frequency, TF over GST control).
